# From PubChem BioAssay (EPA / NIEHS)
# Values joined by “and” are separate entries in the source; they are usually repeats but may differ in a detail not shown here. Equal values may be shown once. Results filed as inconclusive are left out. Active and inactive are the calls of the source. How the source made its calls, unless noted: active means hit-call score of the fitted dose curve at least 0.9, where 1 is the maximum; inconclusive means response in the unintended direction; inactive means score below 0.9.
# How the values were obtained:
# DIO1 (gene 1733) = assay: CCTE_GLTED_hDIO1: CCTE's human Deiodinase 1 (DIO1) Inhibition Assay, Great Lakes Toxicology and Ecology Division (GLTED) Lab (AID 2283987);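 further: isolated human DIO1 enzyme in a cell-free setup rather than cells; enzyme activity read as free iodide liberated from substrate via Sandell-Kolthoff colorimetry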
# Procedure, shortened: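 Cell-free human DIO1 enzyme was incubated with test chemical for 3 h, and iodide released from substrate was measured by Sandell-Kolthoff absorbance. Loss of signal versus DMSO baseline indicated inhibition; plates were run in triplicate.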
# [1] = CCTE_Simmons_MITO_basal_resp_rate: CCTE's HepG2 Seahorse XF Respirometric Screening Assay at Basal Respiratory State, Simmons Lab (AID 2284001; active means hit-call score of the fitted dose curve at least 0.9, where 1 is the maximum; inactive means score below 0.9); details: actives raise or lower the signal
# Procedure, shortened: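 Readout is oxygen consumption rate after test compound injection, measured by Seahorse XF in HepG2 cells. Seven concentrations from 125 nM up to 100 uM final are tested, and activity in either direction is fitted against DMSO.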
# [2] = biological target: Nucleoli Translocation, AR (gene 367) (UniProt P10275); assay: UPITT_HCI_U2OS_AR_TIF2_Nucleoli_Antagonist: University of Pittsburgh U2OS Androgen Receptor-Transcriptional Intermediary Factor 2 (AR-TIF2) Antagonism High Content Imaging Assay for Nucleoli Translocation (AID 2283997)
# Nucleoli Translocation, AR (gene 367), sequence (P10275 whole entry, looked up, the tested form may be a part): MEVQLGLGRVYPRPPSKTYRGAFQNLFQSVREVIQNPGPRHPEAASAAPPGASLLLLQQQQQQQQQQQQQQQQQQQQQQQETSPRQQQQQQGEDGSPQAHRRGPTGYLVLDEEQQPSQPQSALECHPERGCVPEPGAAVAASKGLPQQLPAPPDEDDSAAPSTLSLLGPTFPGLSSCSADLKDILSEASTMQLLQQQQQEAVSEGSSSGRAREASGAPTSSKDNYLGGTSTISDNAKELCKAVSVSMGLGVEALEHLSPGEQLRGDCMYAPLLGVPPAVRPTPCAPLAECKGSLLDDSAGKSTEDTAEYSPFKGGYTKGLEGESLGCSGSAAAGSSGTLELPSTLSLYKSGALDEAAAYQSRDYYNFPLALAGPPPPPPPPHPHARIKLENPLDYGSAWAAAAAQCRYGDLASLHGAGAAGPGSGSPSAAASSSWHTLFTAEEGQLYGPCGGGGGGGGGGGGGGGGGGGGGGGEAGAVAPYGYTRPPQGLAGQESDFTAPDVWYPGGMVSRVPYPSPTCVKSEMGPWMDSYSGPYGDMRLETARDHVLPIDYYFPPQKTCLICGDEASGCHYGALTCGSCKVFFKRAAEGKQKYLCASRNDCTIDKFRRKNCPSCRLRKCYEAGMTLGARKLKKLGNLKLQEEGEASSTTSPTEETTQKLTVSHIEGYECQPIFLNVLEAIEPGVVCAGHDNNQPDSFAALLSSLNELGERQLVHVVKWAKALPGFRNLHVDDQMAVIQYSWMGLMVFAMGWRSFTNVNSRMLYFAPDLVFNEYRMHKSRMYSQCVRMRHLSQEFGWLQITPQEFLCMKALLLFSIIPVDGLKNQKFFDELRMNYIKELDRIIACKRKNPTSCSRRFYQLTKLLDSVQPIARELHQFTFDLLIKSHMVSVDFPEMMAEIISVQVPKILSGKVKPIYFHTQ
# Procedure, shortened: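 An antagonist-mode imaging screen: engineered U2OS (AR-RFP, TIF2-GFP) exposed to 20 uM compound, 0.2% DMSO. Activity reflects nucleolar red fluorescence change relative to DHT baseline.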
# [3] = biological target: Nucleoli Translocation, AR (gene 367) (UniProt P10275); assay: UPITT_HCI_U2OS_AR_TIF2_Nucleoli_Agonist: University of Pittsburgh U2OS Androgen Receptor-Transcriptional Intermediary Factor 2 (AR-TIF2) Agonism High Content Imaging Assay for Nucleoli Translocation (AID 2283998)
# Procedure, shortened: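 Cells express human AR fused to red fluorescent protein and TIF2 fused to GFP. Red fluorescence in the nucleolar region was quantified by high-content imaging and fitted as gain-of-signal against a DMSO baseline. Compounds were tested at 0.195 to 50 uM final (0.5% DMSO).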
# [4] = biological target: Ratio of Nucleoli Translocation and Cytoplasm, AR (gene 367) (UniProt P10275); assay: UPITT_HCI_U2OS_AR_TIF2_Nucleoli_Cytoplasm_Ratio_Antagonist: University of Pittsburgh U2OS Androgen Receptor-Transcriptional Intermediary Factor 2 (AR-TIF2) Antagonism High Content Imaging Assay for Ratio of Nucleoli Translocation and Cytoplasm (AID 2283999);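 further: antagonists lower the DHT-driven ratio of nucleolar to cytoplasmic red signal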
# Ratio of Nucleoli Translocation and Cytoplasm, AR (gene 367), sequence (P10275 whole entry, looked up): as the sequence (P10275 whole entry, looked up, the tested form may be a part) above
# Procedure, shortened: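 Read-out is the ratio of nucleolar to cytoplasmic AR-RFP fluorescence, imaged by high-content microscopy in U2OS cells coexpressing TIF2-GFP. Single-point 20 uM screen, triplicate confirmation, then 0.195–50 uM dose response; activity referenced to DHT baseline.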
# [5] = biological target: Ratio of Nucleoli Translocation and Cytoplasm, AR (gene 367) (UniProt P10275); assay: UPITT_HCI_U2OS_AR_TIF2_Nucleoli_Cytoplasm_Ratio_Agonist: University of Pittsburgh U2OS Androgen Receptor-Transcriptional Intermediary Factor 2 (AR-TIF2) Agonism High Content Imaging Assay for Ratio of Nucleoli Translocation and Cytoplasm (AID 2284000);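 further: hits raise the red nucleolar to cytoplasm ratio above vehicle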
# Procedure, shortened: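 Primary screen at 20 uM final (0.2% DMSO), then triplicate confirmation and dose-response from 0.195 to 50 uM final (0.5% DMSO). Cells: U2OS with AR-RFP and TIF2-GFP. Endpoint is the nucleoli/cytoplasm red-fluorescence ratio, gain-of-signal vs DMSO.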
# [6] = biological target: Retinoic acid receptor RXR-alpha (Homo sapiens) (UniProt P19793); assay: TOX21_TR_RXR_BLA_Agonist_Followup_ratio: Tox21 Thyroid Hormone Receptor beta Retinoid X Receptor alpha (RXRa) Agonism Beta-lactamase (BLA) Follow-Up Assay, Ratio (AID 2283968)
# Retinoic acid receptor RXR-alpha (Homo sapiens), sequence (P19793 whole entry, looked up): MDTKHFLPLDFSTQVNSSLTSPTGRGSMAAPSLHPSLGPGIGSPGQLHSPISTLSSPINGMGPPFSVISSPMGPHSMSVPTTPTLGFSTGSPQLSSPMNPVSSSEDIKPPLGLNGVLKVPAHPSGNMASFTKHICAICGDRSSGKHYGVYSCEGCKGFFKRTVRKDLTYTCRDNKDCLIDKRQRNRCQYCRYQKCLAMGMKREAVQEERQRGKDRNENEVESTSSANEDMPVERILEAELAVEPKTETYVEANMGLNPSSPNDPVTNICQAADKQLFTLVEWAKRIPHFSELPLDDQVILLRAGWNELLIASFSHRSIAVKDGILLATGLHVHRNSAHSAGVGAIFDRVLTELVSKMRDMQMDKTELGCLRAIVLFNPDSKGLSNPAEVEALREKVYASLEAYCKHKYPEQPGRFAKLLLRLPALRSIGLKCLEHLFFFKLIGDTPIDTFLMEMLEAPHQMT
# Procedure, shortened: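 Read-out: blue/green (460:530 nm) FRET ratio from cleaved vs uncleaved CCF4 substrate, fitted for gain of signal relative to DMSO. Cells: HEK293T with RXRa-UAS-bla reporter; 16 h compound exposure, 11 concentrations, triplicate.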
# [7] = TOX21_TR_RXR_BLA_Agonist_Followup_viability: Viability Assessment in the Tox21 Thyroid Hormone Receptor beta Retinoid X Receptor alpha (RXRa) Agonism Beta-lactamase (BLA) Follow-Up Assay (AID 2283970)
# Procedure, shortened: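 CellTiter-Glo ATP quantitation as viability read-out in RXRa-bla HEK293T cells (2,500/well, charcoal-stripped 2% FBS medium), 16h compound incubation at 37C. Loss of signal versus DMSO taken as cytotoxicity, analyzed by bidirectional curve fitting.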
# [8] = CCTE_Harrill_HTTr_Viability_DMEM_6hr: (Pilot) CCTE's 6-hour Cell Viability Assessment for the High-Throughput Transcriptomics (HTTr) Platform, in MCF-7 cells cultured in DMEM + 10% fetal bovine serum, Harrill Lab (AID 2283973; active means hit-call score of the fitted dose curve at least 0.9, where 1 is the maximum; inactive means score below 0.9)
# Procedure, shortened: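 Propidium iodide uptake imaged by high-content analysis after six hours of chemical treatment in an eight-concentration series. Cells: MCF-7 grown in DMEM with 10% fetal bovine serum; DMSO as baseline.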
# [9] = CCTE_Harrill_HTTr_Viability_DMEM_12hr: (Pilot) CCTE's 12-hour Cell Viability Assessment for the High-Throughput Transcriptomics (HTTr) Platform, in MCF-7 cells cultured in DMEM + 10% fetal bovine serum, Harrill Lab (AID 2283974; active means hit-call score of the fitted dose curve at least 0.9, where 1 is the maximum; inactive means score below 0.9)
# Procedure, shortened: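 Propidium iodide dye exclusion imaged by high-content microscopy after 12 h chemical exposure (eight concentrations) of MCF-7 cells grown in DMEM plus 10% FBS; values fitted in both directions relative to DMSO.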
# [10] = CCTE_Harrill_HTTr_Viability_DMEM_24hr: (Pilot) CCTE's 24-hour Cell Viability Assessment for the High-Throughput Transcriptomics (HTTr) Platform, in MCF-7 cells cultured in DMEM + 10% fetal bovine serum, Harrill Lab (AID 2283975; active means hit-call score of the fitted dose curve at least 0.9, where 1 is the maximum; inactive means score below 0.9)
# Procedure, shortened: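 Pilot study: propidium iodide dye exclusion, imaged by high content microscopy, after 24 h compound exposure (eight concentrations) in MCF-7 cultured in DMEM + 10% fetal bovine serum; DMSO served as negative control and baseline.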
# [11] = CCTE_Harrill_HTTr_Viability_PRF_DMEM_6hr: (Pilot) CCTE's 6-hour Cell Viability Assessment for the High-Throughput Transcriptomics (HTTr) Platform, in MCF-7 cells cultured phenol red-free DMEM + 10% charcoal-stripped fetal bovine serum, Harrill Lab (AID 2283976; active means hit-call score of the fitted dose curve at least 0.9, where 1 is the maximum; inactive means score below 0.9)
# Procedure, shortened: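 Membrane integrity by high-content imaging of propidium iodide uptake, six hours after dosing with eight concentrations. Cells: MCF-7 grown in phenol red-free DMEM plus 10% charcoal-stripped serum; DMSO serves as baseline for bidirectional fits.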
# [12] = CCTE_Harrill_HTTr_Viability_PRF_DMEM_12hr: (Pilot) CCTE's 12-hour Cell Viability Assessment for the High-Throughput Transcriptomics (HTTr) Platform, in MCF-7 cells cultured in phenol red-free DMEM + 10% charcoal-stripped fetal bovine serum, Harrill Lab (AID 2283977; active means hit-call score of the fitted dose curve at least 0.9, where 1 is the maximum; inactive means score below 0.9)
# Procedure, shortened: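 Membrane integrity was scored via propidium iodide dye exclusion imaging, fitted in both directions relative to DMSO. Compounds ran as eight-point dilutions for 12 hours on MCF-7 grown in phenol red-free DMEM plus 10% charcoal-stripped serum.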
# [13] = CCTE_Harrill_HTTr_Viability_PRF_DMEM_24hr: (Pilot) CCTE's 24-hour Cell Viability Assessment for the High-Throughput Transcriptomics (HTTr) Platform, in MCF-7 cells cultured in phenol red-free DMEM + 10% charcoal-stripped fetal bovine serum, Harrill Lab (AID 2283980; active means hit-call score of the fitted dose curve at least 0.9, where 1 is the maximum; inactive means score below 0.9)
# Procedure, shortened: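 Propidium iodide exclusion imaged at 24 h after dosing scores viability; cells were MCF-7 grown in phenol red-free DMEM plus 10% charcoal-stripped serum, tested in eight concentrations, fitted in both directions against DMSO.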
# [14] = CCTE_Harrill_HTTr_Apoptosis_DMEM_6hr: (Pilot) CCTE's 6-hour Apoptosis Assessment for the High-Throughput Transcriptomics (HTTr) Platform, in MCF-7 cells cultured in DMEM + 10% fetal bovine serum, Harrill Lab (AID 2283981; active means hit-call score of the fitted dose curve at least 0.9, where 1 is the maximum; inactive means score below 0.9)
# Procedure, shortened: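 MCF-7 cells grown in DMEM + 10% FBS were exposed for 6 hours to an eight-point dilution series. CellEvent Caspase 3/7 Green signal was imaged; activity fitted bidirectionally against DMSO.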
# [15] = CCTE_Harrill_HTTr_Apoptosis_DMEM_12hr: (Pilot) CCTE's 12-hour Apoptosis Assessment for the High-Throughput Transcriptomics (HTTr) Platform, in MCF-7 cells cultured in DMEM + 10% fetal bovine serum, Harrill Lab (AID 2283982; active means hit-call score of the fitted dose curve at least 0.9, where 1 is the maximum; inactive means score below 0.9)
# Procedure, shortened: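 Caspase-3/7 activity was measured by high-content imaging (CellEvent Caspase 3/7 Green) after a 12-hour exposure of MCF-7 cells grown in DMEM with 10% FBS. Eight-point concentration series, fitted bidirectionally against vehicle.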
# [16] = CCTE_Harrill_HTTr_Apoptosis_DMEM_24hr: (Pilot) CCTE's 24-hour Apoptosis Assessment for the High-Throughput Transcriptomics (HTTr) Platform, in MCF-7 cells cultured in DMEM + 10% fetal bovine serum, Harrill Lab (AID 2283983; active means hit-call score of the fitted dose curve at least 0.9, where 1 is the maximum; inactive means score below 0.9)
# Procedure, shortened: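 Caspase-3/7 activity read by high-content imaging (CellEvent Green reagent) 24 h after dosing. MCF-7 cells grown in DMEM with 10% FBS received an eight-point concentration series; fits were bidirectional versus DMSO.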
# [17] = CCTE_Harrill_HTTr_Apoptosis_PRF_DMEM_6hr: (Pilot) CCTE's 6-hour Apoptosis Assessment for the High-Throughput Transcriptomics (HTTr) Platform, in MCF-7 cells cultured phenol red-free DMEM + 10% charcoal-stripped fetal bovine serum, Harrill Lab (AID 2283984; active means hit-call score of the fitted dose curve at least 0.9, where 1 is the maximum; inactive means score below 0.9)
# Procedure, shortened: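 Caspase-3/7 activity (CellEvent Green) read by high-content imaging 6 h after dosing, eight concentrations. Cells: MCF-7, phenol red-free DMEM with 10% charcoal-stripped serum. Curves fit both directions against DMSO.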
# [18] = CCTE_Harrill_HTTr_Apoptosis_PRF_DMEM_24hr: (Pilot) CCTE's 24-hour Apoptosis Assessment for the High-Throughput Transcriptomics (HTTr) Platform, in MCF-7 cells cultured in phenol red-free DMEM + 10% charcoal-stripped fetal bovine serum, Harrill Lab (AID 2283986; active means hit-call score of the fitted dose curve at least 0.9, where 1 is the maximum; inactive means score below 0.9)
# Procedure, shortened: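 Eight concentrations tested for 24 h on MCF-7 grown in charcoal-stripped serum, phenol red-free DMEM. High content imaging of CellEvent Caspase 3/7 Green signal gives apoptosis read-out, fitted both ways relative to DMSO.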
structure (smiles),measurement,setting,value
CCCCCCCCCCCCN1CCCC1=O,AC50,DIO1 (gene 1733),159 µM (active)
same,AC50,[1],31.4 µM (active)
CCCCCCCCCCCCc1ccccc1S(=O)(=O)O,AC50,DIO1 (gene 1733),96.3 µM (active)
same,AC50,[2],83 µM (active)
same,AC50,[3],90.7 µM (active)
same,outcome,[4],inactive
same,AC50,[5],90.9 µM (active)
O=[N+]([O-])c1ccc(O)cc1,AC50,[1],66.5 µM (active) and 66 µM (active)
ClC1=C(Cl)C(Cl)(Cl)C(Cl)=C1Cl,AC50,DIO1 (gene 1733),78.5 µM (active)
CCCOC(=O)c1ccc(O)cc1,AC50,[1],35.8 µM (active)
CCCOc1sc(C(=O)N2CCC(c3cc(CN)ccc3F)CC2)c(C)c1Br,outcome,[2],inactive
same,AC50,[3],7.93 µM (active)
same,outcome,[4],inactive
same,AC50,[5],8.47 µM (active)
CN1CCN(c2ccccc2/C=C2\SCCN(c3ccc(Cl)c(Cl)c3)C2=O)CC1,outcome,[1],inactive
O=c1c(-c2ccc(O)cc2)coc2cc(O)ccc12,AC50,DIO1 (gene 1733),17.2 µM (active)
same,outcome,[2],inactive
Cc1cc(CCN2CCN(c3nsc4ccccc34)CC2)cc2c1NC(=O)CC2(C)C,AC50,[2],50 µM (active)
same,outcome,[4],inactive
same,outcome,[5],inactive
same,AC50,[1],12.2 µM (active)
CCCCC[C@H](O)CC(=O)CCc1ccc(O)c(OC)c1,outcome,[2],inactive
same,outcome,[4],inactive
same,outcome,[5],inactive
CC[C@H](c1ccc(O)cc1)[C@@H](CC)c1ccc(O)cc1,AC50,[2],50 µM (active)
same,AC50,[3],50 µM (active)
same,outcome,[4],inactive
same,AC50,[5],50 µM (active)
same,AC50,[1],20.8 µM (active)
CC(C)(C)c1cc(C(C)(C)C)c(O)c(C(C)(C)C)c1,AC50,[6],59.6 µM (active)
same,outcome,[7],inactive
Cc1oc(-c2ccccc2)nc1CCOc1ccc(C[C@H](Nc2ccccc2C(=O)c2ccccc2)C(=O)O)cc1,outcome,[8],inactive
same,outcome,[9],inactive
same,outcome,[10],inactive
same,outcome,[11],inactive
same,outcome,[12],inactive
same,outcome,[13],inactive
same,outcome,[14],inactive
same,outcome,[15],inactive
same,outcome,[16],inactive
same,outcome,[17],inactive
same,outcome,[18],inactive
same,AC50,DIO1 (gene 1733),72.1 µM (active)
same,AC50,[2],67.6 µM (active)
same,outcome,[3],inactive
same,outcome,[4],inactive
same,outcome,[5],inactive
Oc1cc2ccccc2c2ccccc12,AC50,[2],3.25 µM (active)
same,outcome,[3],inactive
same,AC50,[4],3.08 µM (active)
same,outcome,[5],inactive
same,AC50,[1],28.6 µM (active)
NC(=O)N(O)[C@@H]1C=C[C@H](Oc2cccc(Oc3ccc(F)cc3)c2)C1,AC50,[1],22.1 µM (active)
CCc1nn(C2CCCCC2)c2cc(C3(C#N)CCC(C(=O)O)CC3)ccc12 (stereo unspecified),AC50,[1],15.6 µM (active)
c1ccc2c(c1)ccc1ccccc12,AC50,[2],33.7 µM (active)
same,outcome,[3],inactive
same,outcome,[4],inactive
same,outcome,[5],inactive
COc1cc(CCC(=O)CC(=O)CCc2ccc(O)c(OC)c2)ccc1O,AC50,[2],26.6 µM (active)
same,outcome,[4],inactive
same,outcome,[5],inactive
